Our source for the Potency and outcome values is PubChem BioAssay (Tox21).

Values without a mark were called inactive. Records with an inconclusive call do not appear. Calls of active or inactive are those of the source. Unless noted, calls come from the whole dose curve.

Test [1] can be described thus: Nuclear factor erythroid 2-related factor 2/antioxidant responsive element (Nrf2/ARE) small molecule agonists: qHTS cell viability counter screen in human keratinocytes (AID 1919968; active = well fitted curve in the direction sought with a large enough effect in the repeat runs; an effect the other way counts as inactive or inconclusive; note: nearly all actives have a fitted effect of over 55% in size; note: potency is the fitted concentration of half-maximal effect). The gist of the method:
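KeratinoSens HaCaT cells, 1,500/well, preincubated 5 h, then exposed to compounds in DMSO for 23 h at 37 C/5% CO2. Viability read as CellTiter-Fluor fluorescence after 1 h, in the same wells as the ARE-luciferase read.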
In general terms: In qHTS, concentration-response curves come from the screen itself.

The nature of test [2]: Nuclear factor erythroid 2-related factor 2/antioxidant responsive element (Nrf2/ARE) small molecule agonists: luciferase reporter gene qHTS assay in human keratinocytes (AID 1919969). Note: nearly all actives have a fitted effect of over 35% in size. Background: Reporter assays use an easily measured gene product as a stand-in for the process of interest.
The target in test [3] is Gonadotropin-releasing hormone receptor (Homo sapiens) (UniProt P30968). As to the kind of experiment: Human gonadotropin-releasing hormone receptor (GnRHR) small molecule agonists, calcium flux assay in GnRHR-HEK293 cells (AID 1920063). Note: nearly all actives have a fitted effect of over 35% in size. The gist of the method: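 HEK293 cells stably expressing human GnRHR were dye-loaded for 1 h at 37 C. Compound was added in agonist mode and fluorescence (Ex/Em 480/540) recorded kinetically for 3 min. Fifteen concentrations, triplicates.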
A general note: Calcium assays in cells follow changes in intracellular calcium, usually with a dye or a luminescent sensor.

The target in test [4] is KiSS-1 receptor (Homo sapiens) (UniProt Q969F8). Put plainly: Human kisspeptin (KISS1R) small molecule agonists, calcium flux assay in KISS1R-HEK293 cells (AID 1920064; active = well fitted curve in the direction sought with a large enough effect in the repeat runs; an effect the other way counts as inactive or inconclusive). The gist of the method: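 HEK293 cells stably expressing human KISS1R were loaded with calcium dye for 1 h at 37 C, then given compound; fluorescence (Ex/Em 480/540) was read kinetically for 3 min. Fifteen concentrations, triplicate.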

Test [5] is described as follows: G protein-coupled receptor (GPCR) small molecule agonists, calcium flux assay: HEK293 wild type cell line counter screen (AID 1920065). The gist of the method:
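Wild-type HEK293 cells plated 18 h, loaded with calcium dye 1 h at 37 C, then compounds added in agonist mode (ATP as positive control). Kinetic fluorescence Ex/Em 480/540 recorded 3 min at 1 sec intervals; 15 concentrations, triplicate.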

Test [6] in a line: p53 small molecule agonists, cell-based qHTS assay with human liver microsomes (AID 1963577). The procedure, abridged: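 Fluorescence of the beta-lactamase reporter in p53RE-bla cells, detected with LiveBLAzer substrate (2 h, room temperature, dark), served as the read-out after 16 h compound exposure at 37 C with human liver microsomes and NADPH, each 0.5 mg/mL final.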
Test [7] can be described thus: p53 small molecule agonists, cell-based qHTS assay with rat liver microsomes (AID 1963578). The gist of the method: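 Cells carrying a p53 response element–beta-lactamase reporter were plated and rested 5 h, then dosed with compound in DMSO plus rat liver microsomes and NADPH, each at 0.5 mg/mL final. After 16 h at 37 C, LiveBLAzer substrate was added for 2 h.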
A short description of test [8]: p53 small molecule agonists, cell-based qHTS assay with rat liver microsomes: qHTS cell viability counter screen (AID 1963580). Note: nearly all actives have a fitted effect of over 45% in size. The procedure, abridged: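 p53RE-bla HCT-116 cells (4,000/well) rested 5 h at 37 C, then given Tox21 compounds in DMSO with rat liver microsomes (0.5 mg/mL final) plus NADPH (0.5 mg/mL final) for 16 h at 37 C. Viability read by CellTiter-Glo luminescence after 30 min at room temperature.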

A short description of test [9]: p53 small molecule agonists, cell-based qHTS assay: qHTS cell viability counter screen (AID 1963581). Note: nearly all actives have a fitted effect of over 45% in size. The gist of the method:
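p53RE-bla HCT-116 cells, compounds added 5 h after plating and incubated 16 h at 37 C. Cytotoxicity measured in the same wells as intracellular ATP by CellTiter-Glo luminescence after 30 min at room temperature.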

Test [10] is described as follows: p53 small molecule agonists, cell-based qHTS assay (AID 1963582; active = well fitted activation curve with a large enough effect in the signal ratio in the repeat runs, not every such curve was filed as active; the % refers to the signal ratio). The procedure, abridged:
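p53RE-bla reporter cells, compounds added in DMSO after 5 h plating, incubated 16 h at 37 C. Beta-lactamase read via 2 h room-temperature LiveBLAzer B/G FRET substrate, fluorescence intensity.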

Test [11] deals with 5-hydroxytryptamine receptor 2A (Homo sapiens) (UniProt P28223). As to the kind of experiment: 5-hydroxytryptamine receptor 2A (HTR2A) small molecule antagonists, cell-based qHTS assay (AID 1963586). Note: nearly all actives have a fitted effect of over 45% in size. Note: potency is the fitted concentration of half-maximal effect. The gist of the method: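 Antagonist-mode intracellular calcium assay: DOI (4 nM) added after 5 min compound pre-incubation at room temperature to dye-loaded HTR2A-CHO cells. Fluorescence followed for 3 min, sampled every second.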

Test [12] has the same target. As to the kind of experiment: 5-hydroxytryptamine receptor 2A (HTR2A) small molecule agonists, cell-based qHTS assay (AID 1963587). Note: nearly all actives have a fitted effect of over 30% in size. The gist of the method:
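HTR2A-CHO cells, plated 18 h at 37 C/5% CO2, dye-loaded 1 h at 37 C; compounds in DMSO added by pin tool (agonist mode). Intracellular calcium flux read as kinetic fluorescence on FDSS over 2 min at 1 s intervals.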

In test [13] the target is Muscarinic acetylcholine receptor M1 (Homo sapiens) (UniProt P11229). Put plainly: Cholinergic receptor muscarinic 1 (CHRM1) small molecule antagonists, cell-based qHTS assay (AID 1963588). Note: nearly all actives have a fitted effect of over 40% in size. The procedure, abridged:
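CHRM1-CHO calcium-flux assay, antagonist mode. Cells were seeded 18 h, dye-loaded 1 h at 37 C and given compound for 5 min at RT, then acetylcholine was added at 50nM. FDSS fluorescence was read 3 min; 15 concentrations, three runs.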

The target is the same in test [14]. Put plainly: Cholinergic receptor muscarinic 1 (CHRM1) small molecule agonists, cell-based qHTS assay (AID 1963589). Note: nearly all actives have a fitted effect of over 35% in size. The gist of the method: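 CHO cells stably expressing human CHRM1 were loaded with calcium dye for 1 h at 37 C, then compound was added in agonist mode. Intracellular calcium fluorescence was followed kinetically at 1 s intervals. Fifteen concentrations were tested in three independent runs.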

A short description of test [15]: cAMP Responsive Elements (CRE) small molecule antagonists, cell-based qHTS assay (AID 1963591; active = well fitted inhibition curve with a large enough effect in the signal ratio in the repeat runs, not every such curve was filed as active; the % refers to the signal ratio). The gist of the method:
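CRE-bla HEK293T cells plated 18 h, then given compound plus NKH477 at 0.25 uM final for 3 h at 37C. Beta-lactamase reporter read with LiveBLAzer B/G FRET substrate after 2 h at room temperature.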

In test [16] the target is Beta-2 adrenergic receptor (Homo sapiens) (UniProt P07550). Put plainly: Adrenergic beta2 receptor (ADRB2) small molecule antagonists, cell-based qHTS assay (AID 1963592). Note: series mostly up to about 92 µM; nearly all actives have a fitted effect of over 50% in size. The gist of the method: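 Cells (CHO, stable ADRB2 overexpression) incubated 18-20hr at 37C; compounds added from DMSO; agonist mix (1nM isoproterenol, 100uM IBMX, 25uM Ro-20-1724) added; 0.5hr RT; d2-cAMP and anti-cAMP-cryptate added; 1hr RT; 665/615 nm read.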

Test [17] concerns the target D(2) dopamine receptor (Homo sapiens) (UniProt P14416). Put plainly: Dopamine D2 receptor (DRD2) small molecule agonists, cell-based qHTS assay (AID 1963594). Note: nearly all actives have a fitted effect of over 35% in size. The procedure, abridged: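 HEK293 cells stably expressing DRD2 were cultured 24 h at 37 C, then given Ro20-1724 (0.1 mM final) and compounds for 10 min at room temperature. NKH477 (200nM) was then added for 30 min. cAMP was read by HTRF.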

The target is the same in test [18]. Put plainly: Dopamine D2 receptor (DRD2) small molecule antagonists, cell-based qHTS assay (AID 1963595; active = well fitted inhibition curve with a large enough effect in the signal ratio in the repeat runs, with a control signal flat; the % refers to the signal ratio). The gist of the method:
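In this cell-based antagonist screen, compounds act for 10 min at room temperature before a 30 min challenge with 12 nM quinpirole and 200 nM NKH477. cAMP is quantified by HTRF competition in DRD2-HEK293 cells containing 0.1 mM Ro20-1724.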

The nature of test [19]: cAMP Responsive Elements (CRE) small molecule agonists, cell-based qHTS assay (AID 1963590). The procedure, abridged:
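CRE-bla HEK 293T cells, 2,000/well in DMEM with 10% dialyzed FBS and 25 mM HEPES, pre-incubated 18 h at 37 C, then exposed to compound 3 h at 37 C. Beta-lactamase reporter read with LiveBLAzer B/G FRET substrate after 2 h at room temperature.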

The nature of test [20]: p53 small molecule agonists, cell-based qHTS assay with human liver microsomes: qHTS cell viability counter screen (AID 1963579). Note: nearly all actives have a fitted effect of over 45% in size. The gist of the method: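 Cytotoxicity counter screen: p53RE-bla, 4,000 cells/well; 5 h settle, 37 C/5% CO2; cpd + HLM 0.5 mg/mL + NADPH 0.5 mg/mL (final); 16 h, 37 C; CellTiter-Glo, 30 min RT, luminescence.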

Chain of Beta-2 adrenergic receptor (Homo sapiens) (P07550 whole entry, looked up): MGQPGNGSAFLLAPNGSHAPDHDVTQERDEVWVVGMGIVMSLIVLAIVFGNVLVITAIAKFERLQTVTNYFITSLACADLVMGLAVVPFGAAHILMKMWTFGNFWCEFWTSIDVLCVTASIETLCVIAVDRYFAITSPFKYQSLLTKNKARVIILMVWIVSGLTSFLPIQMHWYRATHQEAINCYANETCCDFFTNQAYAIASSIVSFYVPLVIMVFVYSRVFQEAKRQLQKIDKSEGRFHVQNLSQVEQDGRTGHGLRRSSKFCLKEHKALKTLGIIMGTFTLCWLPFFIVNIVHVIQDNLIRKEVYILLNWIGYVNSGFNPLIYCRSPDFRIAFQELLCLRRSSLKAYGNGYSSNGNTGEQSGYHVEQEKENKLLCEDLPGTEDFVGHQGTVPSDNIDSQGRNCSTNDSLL
Chain of Muscarinic acetylcholine receptor M1 (Homo sapiens) (P11229 whole entry, looked up): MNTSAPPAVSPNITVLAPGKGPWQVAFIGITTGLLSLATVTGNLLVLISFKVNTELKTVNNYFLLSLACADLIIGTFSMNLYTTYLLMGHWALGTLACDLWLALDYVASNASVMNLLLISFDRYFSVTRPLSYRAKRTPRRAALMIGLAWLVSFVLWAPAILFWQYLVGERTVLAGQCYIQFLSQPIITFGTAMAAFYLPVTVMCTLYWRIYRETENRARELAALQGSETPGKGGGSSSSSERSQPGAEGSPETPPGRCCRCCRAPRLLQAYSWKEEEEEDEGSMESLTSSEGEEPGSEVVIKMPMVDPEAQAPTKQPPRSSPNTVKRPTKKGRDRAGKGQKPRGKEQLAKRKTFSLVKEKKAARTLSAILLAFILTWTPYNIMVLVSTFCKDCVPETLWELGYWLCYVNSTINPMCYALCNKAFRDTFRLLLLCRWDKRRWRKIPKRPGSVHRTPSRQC
Chain of Gonadotropin-releasing hormone receptor (Homo sapiens) (P30968 whole entry, looked up): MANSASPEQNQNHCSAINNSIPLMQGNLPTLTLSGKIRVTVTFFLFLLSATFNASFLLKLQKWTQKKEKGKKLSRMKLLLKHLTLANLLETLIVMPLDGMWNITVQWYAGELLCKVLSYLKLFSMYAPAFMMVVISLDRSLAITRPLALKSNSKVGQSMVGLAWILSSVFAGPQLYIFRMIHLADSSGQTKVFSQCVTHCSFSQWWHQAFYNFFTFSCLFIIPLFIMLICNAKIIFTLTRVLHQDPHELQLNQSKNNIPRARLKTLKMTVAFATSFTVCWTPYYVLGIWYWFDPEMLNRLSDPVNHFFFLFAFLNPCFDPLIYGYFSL
Chain of D(2) dopamine receptor (Homo sapiens) (P14416 whole entry, looked up): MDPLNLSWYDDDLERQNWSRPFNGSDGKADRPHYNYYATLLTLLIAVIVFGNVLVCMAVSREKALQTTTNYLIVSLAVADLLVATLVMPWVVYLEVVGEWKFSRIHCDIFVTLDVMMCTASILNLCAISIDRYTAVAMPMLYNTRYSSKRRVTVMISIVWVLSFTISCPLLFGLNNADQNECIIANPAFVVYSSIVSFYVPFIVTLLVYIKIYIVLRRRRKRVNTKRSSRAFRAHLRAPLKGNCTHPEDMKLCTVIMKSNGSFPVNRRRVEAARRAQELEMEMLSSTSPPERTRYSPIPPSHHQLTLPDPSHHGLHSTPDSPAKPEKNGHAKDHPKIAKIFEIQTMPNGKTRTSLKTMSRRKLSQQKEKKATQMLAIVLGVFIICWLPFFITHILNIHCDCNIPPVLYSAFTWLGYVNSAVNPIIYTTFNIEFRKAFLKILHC
Chain of KiSS-1 receptor (Homo sapiens) (Q969F8 whole entry, looked up): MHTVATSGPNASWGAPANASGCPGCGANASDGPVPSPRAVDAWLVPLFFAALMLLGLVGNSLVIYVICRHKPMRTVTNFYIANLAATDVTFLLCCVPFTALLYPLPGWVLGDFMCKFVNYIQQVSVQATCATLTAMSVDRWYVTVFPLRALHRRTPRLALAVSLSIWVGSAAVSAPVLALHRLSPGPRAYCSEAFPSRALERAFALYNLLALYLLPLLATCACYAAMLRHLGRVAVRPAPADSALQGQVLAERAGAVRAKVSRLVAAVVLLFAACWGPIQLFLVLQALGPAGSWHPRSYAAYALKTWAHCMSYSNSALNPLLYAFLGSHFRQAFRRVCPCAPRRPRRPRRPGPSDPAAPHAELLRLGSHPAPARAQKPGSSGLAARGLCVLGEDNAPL
Chain of 5-hydroxytryptamine receptor 2A (Homo sapiens) (P28223 whole entry, looked up): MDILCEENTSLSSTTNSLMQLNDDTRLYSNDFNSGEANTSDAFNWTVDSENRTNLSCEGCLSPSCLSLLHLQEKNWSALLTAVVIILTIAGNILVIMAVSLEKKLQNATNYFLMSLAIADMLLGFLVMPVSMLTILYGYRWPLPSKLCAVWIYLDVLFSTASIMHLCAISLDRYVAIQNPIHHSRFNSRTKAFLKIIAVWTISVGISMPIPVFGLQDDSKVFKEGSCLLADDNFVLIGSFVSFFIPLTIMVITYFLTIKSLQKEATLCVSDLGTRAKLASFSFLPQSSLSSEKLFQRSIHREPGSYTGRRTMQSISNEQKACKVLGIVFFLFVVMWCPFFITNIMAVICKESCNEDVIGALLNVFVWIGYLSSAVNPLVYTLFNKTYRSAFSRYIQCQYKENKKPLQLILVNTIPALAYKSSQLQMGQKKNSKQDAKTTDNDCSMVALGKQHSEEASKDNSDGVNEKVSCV

For `FC(F)(F)C(F)(F)C(F)(F)C(F)(F)C(F)(F)C(F)(F)C(F)(F)C(F)(F)Br`, the Potency entry in [1], in [2], in test [3], in test [6], in test [7] and in test [8] was “inactive” throughout. The Potency entry in test [9], in test [10], in test [11], in test [12], in test [13] and in [14] was “inactive” in each case. The Potency entry in test [15], in test [16], in test [17] and in test [18] was “inactive” each time. Further, the result in test [4] and in [5] was inactive.

As for `O=C(/C=C/c1ccc(O)c(O)c1)O[C@@H]1C[C@](O)(C(=O)O)C[C@@H](O)[C@H]1O`, the Potency entry in test [1], in test [2], in [3], in test [6], in test [7] and in test [8] was “inactive” each time. The Potency entry in test [9], in test [10], in test [11], in test [12], in [13] and in test [14] was “inactive” in each case. The Potency entry in test [19], in test [15] and in test [17] was “inactive” in each case. For the same compound, the outcome in [4] and in test [5] was inactive.

As to `CC(=O)OCC(=O)[C@@]1(O)CC[C@H]2[C@@H]3CCC4=CC(=O)C=C[C@]4(C)[C@@]3(F)[C@@H](O)C[C@@]21C`, the Potency entry in test [1], in [2], in test [3], in test [6], in test [7] and in test [8] was “inactive” in each case. The Potency entry in test [9], in [10], in test [11], in test [12], in test [13] and in test [14] was “inactive” throughout. The Potency entry in [19], in test [16], in [17] and in [18] was “inactive” each time. The outcome in test [4] and in test [5] was inactive.

Regarding `CCN(CC)C(=O)N(CC)CC`, the Potency result in test [1], in [2], in [3], in test [6], in test [7] and in [8] was “inactive” each time. Moreover, the Potency result in test [9], in [10], in [11], in test [12], in [13] and in [14] was “inactive” in each case. Further, the Potency result in test [19], in test [15], in [16], in [17] and in test [18] was “inactive” in each case. For the same compound, the result in test [4] and in test [5] was inactive.

With `Clc1cc(Cl)nc(Cl)n1`, the Potency entry in test [1], in test [2], in [3], in test [6], in test [7] and in [8] was “inactive” each time. For the same compound, the Potency entry in test [9], in [10], in test [11], in [12], in [13] and in [14] was “inactive” throughout. In addition, the Potency entry in test [19], in test [15], in [16] and in test [18] was “inactive” each time. In addition, the outcome in test [4] and in test [5] was inactive.

For `C[C@@]12C(=O)OC(=O)[C@]1(C)C1CCC2O1`, the Potency in test [1] is 16.8 µM (active). Moreover, the Potency result in test [2], in [3], in test [6], in [7], in test [20] and in test [16] was “inactive” throughout. In addition, the Potency result in test [17] and in test [18] was “inactive” throughout. The outcome in [4] and in test [5] was inactive.

As for `CN(C)CCN1CCN(c2cccc(Cl)c2)C1=O`, the Potency entry in [1], in test [2], in test [3], in [6], in test [7] and in [8] was “inactive” throughout. The Potency entry in test [9], in [10], in [12], in [14], in test [19] and in [15] was “inactive” in each case. Further, in test [16], the Potency entry is “inactive”. Also, the outcome in test [4] and in [5] was inactive. Besides, in test [11], the Potency is 1.83 µM (active).
